# Assay outcomes: PubChem BioAssay, several laboratories
# Shown are actives, neighbours in structure and some others; about 12% of the full set was active somewhere.
# PostGolgi yeast: growth inhibition of a yeast mutant, post-Golgi transport screen; post-Golgi transport phenotypic cell assay; inhibition, % at 10 µM; 98,000 tested, 0.9% active;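 also: yeast cells grown in 1536-well plates; yeast grown about 18 h at 30C before absorbance read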
# Cav32 inh: human Cav3.2 channel inhibition, primary screen | AID 449739 | 100,000 tested, 4% active | Cav3.2-expressing cells, Fluo-4 calcium fluorescence FDSS; stronger effect = lower value | B-score at 10 µM;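 active = single-dose well whose peak fluorescence ratio is a statistical outlier from its plate by either plate-standardised score or position-corrected B-score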
# PostGolgi ctrl: yeast control strain growth, post-Golgi counter-screen; inhibition, % at 10 µM; 98,000 tested, 5% active; efflux-deficient yeast background strain, growth absorbance A615, 16 h; AID 738
# D1 mod: allosterically modulates the human D1 dopamine receptor | P21728 | HEK293 D1, CRE-luciferase, dopamine EC30 potentiation; actives deviate in either direction | B-score at 10 µM | 58,000 tested, 5.9% active;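 active = luminescence count or its row- and column-corrected plate score outside the 99.7% band of the plate's sample wells, on either side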
# DAT uptake mod: modulates human dopamine transporter uptake under cocaine; AID 449768; 110,000 tested, 1.3% active; LLC-PK1 hDAT cells, [14C]-dopamine uptake with cocaine IC80; actives deviate in either direction; B-score at 10 µM;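 active = Z score or B-score, a plate-position-corrected score, falls beyond the plate's 99.7% confidence bounds, in either direction; inactive = both scores lie inside the 99.7% bounds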;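 also: scored against the spread of the other compound wells on the same plate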
# Target sequence (Q01959 whole entry, looked up): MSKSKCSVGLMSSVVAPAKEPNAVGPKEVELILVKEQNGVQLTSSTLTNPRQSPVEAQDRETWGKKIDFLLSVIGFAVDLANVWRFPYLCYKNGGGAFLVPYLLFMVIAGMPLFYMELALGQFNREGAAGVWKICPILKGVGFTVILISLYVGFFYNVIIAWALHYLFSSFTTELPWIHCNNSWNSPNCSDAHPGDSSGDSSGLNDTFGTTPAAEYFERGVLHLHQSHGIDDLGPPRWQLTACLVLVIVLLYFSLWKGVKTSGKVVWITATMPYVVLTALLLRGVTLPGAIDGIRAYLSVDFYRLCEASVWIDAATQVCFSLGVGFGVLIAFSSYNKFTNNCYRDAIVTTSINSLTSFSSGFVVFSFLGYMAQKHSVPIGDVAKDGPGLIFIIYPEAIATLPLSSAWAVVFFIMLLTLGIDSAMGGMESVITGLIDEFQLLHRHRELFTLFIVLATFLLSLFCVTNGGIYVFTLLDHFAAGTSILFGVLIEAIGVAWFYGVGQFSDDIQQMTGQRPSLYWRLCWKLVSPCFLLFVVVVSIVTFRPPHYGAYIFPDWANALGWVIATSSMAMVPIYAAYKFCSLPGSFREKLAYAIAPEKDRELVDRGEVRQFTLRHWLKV
# PLAP activator: activates human placental alkaline phosphatase; P05187; purified PLAP enzyme, luminescent substrate read-out; stronger effect = higher value; activation fold at 20 µM; 96,000 tested, 1.2% active; AID 696; in the data active = activation fold above about 2
# Starred values were filed as active, the others as inactive; · = no result given. Rule as the data show it, unless noted: active = inhibition above about 30%; inactive = the rest.
SMILES,PostGolgi yeast,Cav32 inh,PostGolgi ctrl,D1 mod,DAT uptake mod,PLAP activator
COc1ccc(NS(=O)(=O)c2cccc(C(=O)OCC(=O)Nc3cc(C)on3)c2)cc1,-20,-2.4,42*,·,-0.59,1.1
CC1=C(C#N)C(c2cn(-c3ccccc3)nc2-c2cccs2)C(C#N)=C(C)N1,-7,-1.6,0,·,0.27,1
CCOC(=O)c1cnc2cc(C)nn2c1-c1ccccc1,4,-0.34,1,·,-0.44,1
Cc1ccccc1OCCCCn1cnc2ccccc21,5,-2.5,36*,·,-0.81,1.2
c1ccc(Nc2nc3ccccc3[nH]2)nc1,6,0.58,19,-0.54,-0.69,2.2*
O=C(OCc1ccccc1)C1CCCN1C(=O)c1ccccc1[N+](=O)[O-] (stereo not drawn),4,0.86,16,·,0.73,1
COc1ccc(Cl)cc1NC(=O)NC1CCCCC1,2,-1,18,·,-0.18,0.8
CCCCCCn1c(C)nc2c(c1=O)c1nc3ccccc3nc1n2/N=C/c1ccco1,-8,-5.1*,-1,·,0.22,2*
CCn1c(C(=O)NCCCN2CCc3ccccc3C2)cc2sccc21,8,-2.8,7,·,1.4,1.5
Cc1cccn2c(=O)c3cc(C(=O)N4c5ccccc5CC4C)n(C)c3nc12 (stereo not drawn),-12,·,-4,-4.8*,·,0.9
Nc1ncnc2c1ncn2[C@@H]1O[C@H](CO)C[C@@H]1O,·,-3.4,·,·,0.018,·
CCOC(=O)C(NC(=O)c1ccccc1)(N1CCOCC1)C(F)(F)F (stereo not drawn),-5,0.4,-2,-0.22,-0.23,0.9
COc1ccc([N+](=O)[O-])cc1N(CC(O)CN(CC(C)C)CC(C)C)S(=O)(=O)c1ccccc1 (stereo not drawn),-2,-3.9*,-1,·,-0.068,1.4
CCc1nc(SCC(=O)N2CCC(Cc3ccccc3)CC2)c2c(=O)n(C)c(=O)n(C)c2n1,19,1.7,40*,·,0.16,1.2
Cc1nn(-c2ccccc2)c(C)c1/C=N/NC(=O)c1cc(-c2ccccc2)n[nH]1,-6,-3.7,10,·,-0.021,0.1
CCOCCCNCc1ccc(OC)c(OC)c1,1,1.6,26,0.76,-1.3,1.2
COC(=O)CSc1nnc(-c2ccccn2)n1Cc1ccco1,4,·,10,0.24,·,·
CCOC(=O)C1CCCN(C/C(O)=C(\C#N)c2nc(-c3ccccc3)cs2)C1 (stereo not drawn),-9,1.3,11,-0.13,0.03,1.4
CC(=O)COc1ccccc1OC(=O)c1ccco1,0,0.12,8,·,-0.68,0.8
Cc1ccc(-n2cc3c(-c4cccc(Br)c4)nnc(C)c3n2)cc1,99*,-0.4,41*,·,1.2,1.4
COc1ccc(CCn2c(=N)c(C(=O)NCc3ccco3)cc3c(=O)n4ccccc4nc32)cc1,4,·,2,-3.7*,·,1.2
COCCn1c(N)c(NCc2ccccc2)c(=O)n(CC(=O)Nc2cc(C)ccc2C)c1=O,0,-0.14,-2,0.68,2*,1.3
CCN1CCN(c2nc3ccccc3nc2C(C#N)S(=O)(=O)c2ccc(C)c(C)c2)CC1 (stereo not drawn),3,·,6,·,·,2*
Cc1ccc([N+](=O)[O-])cc1-c1[nH]c(-c2ccc(O)c(O)c2)nc1-c1ccccc1,17,-0.93,14,·,0.74,1.8
CCOc1ccccc1C1NC(=O)NC(C)=C1C(=O)OC1CCCC1C (stereo not drawn),9,-5.3*,8,-0.66,0.059,1
SMILES,PostGolgi yeast,Cav32 inh,PostGolgi ctrl,D1 mod,DAT uptake mod,PLAP activator
O=S(=O)(c1ccccc1Cl)N1CCC(O)(c2ccc3c(c2)OCO3)CC1,-4,-1,13,0.31,2.1,1.1
CCc1nc(SCC(=O)N2CCCc3ccccc32)c2c(=O)n(C)c(=O)n(C)c2n1,·,·,·,-0.43,·,·
Cc1ccc(-c2cc(-c3ccccc3)c3c(N)c(S(C)(=O)=O)sc3n2)cc1,6,-0.29,31*,·,0.73,1.7
CCCn1c(C2CC(=O)N(c3ccc(C)cc3)C2)nc2ccccc21 (stereo not drawn),0,0.81,-1,·,0.68,1.1
COc1ccc(C(c2nnnn2Cc2cccs2)N2CCN(c3ccc(F)cc3)CC2)cc1OC (stereo not drawn),18,-2.4,8,-2.1,1.2,1.7
COC(=O)c1ccc(NC(=S)N2CCN(Cc3ccccc3)CC2)cc1,1,0.26,3,·,1.1,1.3
CN(C)CCn1c(C(=O)Nc2ccccc2)cc2ccccc21,-6,0.87,-1,-2.7*,0.022,1
CC(=O)C1=C(N2CCCCC2)CCC1=O,-1,-0.58,32*,0.59,-0.032,0.8
C/C=C1\COC(C(=O)NCc2ccccc2)(C(F)(F)F)C=C1C=C(C)C (stereo not drawn),·,-3.5,·,·,-0.95,·
CC(C)c1ccc(OCC(O)CN2CCN(c3ccccc3)CC2)cc1 (stereo not drawn),51*,-3,63*,-4.5*,0.065,1.7
COc1ccc(CCNC(=O)c2ccc(CNS(=O)(=O)c3cc(C)ccc3C)cc2)cc1OC,0,-2,-4,·,0.0037,1.9
CCOc1ccc(S(=O)(=O)N2c3ccccc3CC2C)cc1 (stereo not drawn),-4,-3.6*,26,·,-2.7*,1.1
CCN(CC)S(=O)(=O)c1cccc2nsnc12,1,0.68,49*,-0.76,-0.036,1
CCOC(=O)c1cnn2c(C)cc(-c3ccc(F)cc3)nc12,-7,0.69,15,-0.72,1.4,1.7
COC(C[C@H]1O[C@H]1[C@@H](O)[C@H](C)OCc1ccccc1)OC,·,-0.56,·,·,-0.43,·
Cc1cc(C)cc(OCCCOc2cccc3cccnc23)c1,-4,·,62*,·,0.57,1.1
O=S(=O)(Nc1nc2ccccc2s1)c1ccc(Cl)s1,8,-5.1*,31*,·,-3.6*,1
N#Cc1c(N)sc(=S)c2c1CCN(Cc1ccccc1)C2,-1,-3.3,10,-0.29,0.099,0.9
O=C(CSc1nc(-c2ccccc2)cs1)NC(=O)NCc1ccco1,-4,-3.1,-4,-0.35,0.84,·
Cn1c(Cl)c(C(=O)Nc2ccc(Cl)cc2)c2ccccc21,-1,0.26,-5,·,-1.5,1
Cc1ccc2[nH]c(=O)c(CN(CC3CCCO3)S(=O)(=O)c3c(C)ccc4nsnc34)cc2c1 (stereo not drawn),1,-1.9,32*,-0.063,-1.2,1.6
COc1cc2c3nnc(-c4ccc(F)cc4)c-3cn(Cc3cccc(C)c3)c2cc1OC,8,-3.6*,-2,·,-0.38,1.3
c1ccc(CN(Cc2ccco2)C(c2ccncc2)c2nnnn2C2CCCC2)cc1 (stereo not drawn),1,-2.9,21,-0.55,0.32,1.3
O=C(O)C1CC=CCC1C(=O)Nc1cccc(Cl)c1 (stereo not drawn),5,-0.6,-9,0.71,-0.17,1.1
Nc1ccc(CN2CCN(c3ccc4ccccc4n3)CC2)cc1,·,·,·,-2.9,·,·
CCOC(=O)Cc1csc(NC(=O)c2c(-c3c(Cl)cccc3Cl)noc2C)n1,-16,-4.9*,20,·,1.7,1.1
CCCc1cc(C(=O)N2CCN(c3ccccc3C)CC2)cs1,-10,-2.2,38*,-0.57,0.5,1
